# Compounds without any hit were thinned out: in the full panel of roughly 83,000, 20% have a hit.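 Each cell line was grown in a 96-well plate and treated with one concentration of compound for 48 hours. Values below 10 were considered active.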 Unmarked numbers belong to inactive results. Activity calls are given as the source filed them.
# Tested on: MDA-MB-468 breast
# Test: NCI-60 one-dose screen, 48 h (100 = growth as untreated, 0 = no growth, -100 = all killed)
# Conditions: 10 µM unless noted
row,Structure (SMILES),growth
1,C[C@]12CCC(=O)C=C1CC[C@H]1[C@@H]3C[C@@H](O)[C@](O)(C(=O)CO)[C@@]3(C)C[C@H](O)[C@@]12F,128%
2,CCOC(=O)N1C/C(=C/c2ccc(OC)cc2)C(=O)/C(=C/c2ccc(OC)cc2)C1,-28.9% (active)
3,NC(=O)c1cc(I)ccc1NC(=O)COc1ccccc1,30.3%
4,COc1ccc2nc3cc(Cl)ccc3c(N3CCN(c4nccc(Nc5ccc(Cl)cc5)n4)CC3)c2c1,82.8%
5,N#C/C(=C\c1ccc(-c2ccc(Cl)cc2)o1)c1ccc(Cl)cc1,82.2%
6,CCc1cccc2c3c(sc12)C(c1ccc(F)cc1)C(C#N)=C(N)O3 (centres undefined),31.2%
7,COc1cc(Cl)cc(-c2nn(-c3cccc(NC(=O)c4ccc(N5CCOCC5)c(C(F)(F)F)c4)c3)cc2-c2ccncc2)c1,50.2%
8,Cc1ccc2c(c1)C(C)Cc1c(Cl)ncnc1N2C (centres undefined),-26.4% (active)
9,O=c1ccn(C2OC(F)(CO)C(O)C2F)c(=O)[nH]1 (centres undefined),126%
10,COc1ccc(/C=C2\CS(=O)(=O)C/C(=C\c3ccc(OC)cc3)C2=O)cc1,-85.3% (active)
11,Cc1cc(Cc2cc(C)c(O)c(C)c2)cc(C)c1O,-0.94% (active)
12,CN1CCc2nc3sc(C(N)=O)c(N)c3c(-c3cccs3)c2C1,14.2%
13,CC(C)(C)n1cc(-c2ccnc(NCCCNS(=O)(=O)c3cccc(F)c3)c2)c(-c2cccc(O)c2)n1,25.9%
14,Cc1cc(C)c(NC(=O)c2sc3nc4c(cc3c2N)CN(Cc2ccccc2)CC4)c(C)c1,14%

# From PubChem BioAssay (NCI)
